The source of these data is ChEMBL document CHEMBL3433997, “St. Jude Leishmania screening dataset” (2016).

For orientation: inhibition means the drop in the measured response relative to a control, in per cent.

Each structure is given as a SMILES string.

In this assay the target is Glucose transporter (Leishmania mexicana) (UniProt O61059). The assay can be described thus: ST_JUDE_LEISH: Cytotoxicity at 2uM final concentration against transgenic Leishmania Mexicana promastigotes LmGT2 that are glucose transport deficient and complemented with the L. Mexicana glucose transporter 2. Activity is measured by DNA content using SYBR green in vitro. Type of assay: functional.
Regarding `CC(=O)Nc1nc(C(=O)Nc2cccc(-c3ccc(-c4nc5cccc(C)c5[nH]4)cc3)c2)cs1`, the inhibition amounted to 6.75%. The figure for `CCNc1cc(C(=O)N[C@@H](Cc2ccccc2)[C@H](O)CNC2(CC)CC2)cc(N2CCCCS2(=O)=O)c1` is -2.45%; for `O=S(=O)(c1cccc(C(F)(F)F)c1)N1CCC(CO)(Cc2cccc(C(F)(F)F)c2)CC1` it is 7.55%. With `CN(C)c1ccc(-c2ccc(C(=O)NC3CCN(Cc4cccc(C(F)(F)F)c4)CC3)s2)cc1` the figure was 3.55%; with `Cc1cccc(NC(=O)NC2CCN(CCCCCNC(=O)/C=C/c3ccc(Cl)c(Cl)c3)CC2)c1`, 3.5%; with `O=C(N[C@@H](Cc1ccccc1)C(=O)O)c1cc(-c2ccc(F)cc2)no1.O=C(N[C@@H](Cc1ccccc1)C(=O)O)c1conc1-c1ccc(F)cc1`, 6.74%. The figure for `O=C(Nc1ccc(C(F)(F)F)cc1)Nc1ccccc1N1CCNCC1` is 6.58%; for `CCOC(=O)NCC(=O)Nc1cccc(-c2cccc(-c3nc4cc(C(F)(F)F)ccc4[nH]3)c2)c1` it is 5.34%. Turning to `CC(=O)Oc1cc(C)ccc1C1CCN(CCCCNC(=O)c2ccc(-c3ccc(C(F)(F)F)cc3)cc2)CC1`, the inhibition turned out to be 1.11%. The figure for `CN(C)CCNC(=O)N1CCCN(c2ncnc3cc(-c4ccccc4)sc23)CC1` is 6.1%.

Consider `CCCOc1ccc(-c2nonc2NC(=O)c2cccc(OC)c2)cc1OCCC`, for which the inhibition was 10.5%. The figure for `CC1CCc2sc(-c3nnc(SC(C)C(=O)NC4CC4)o3)cc2C1` (configuration not stated) is 1.25%.
